SARS PLP yeast: inhibitors of SARS-CoV papain-like protease in yeast. Potency, µM (doses to about 32.9 µM), inactives show top-dose activity, positive = growth rescue, hits mostly activators. S. cerevisiae expressing SARS-CoV PLpro, growth rescue. hit rate 0.19% among 330,000. AID 485353; also: potency is read from the fitted curve at half-maximal effect; 0% is about no effect; nearly all actives have a fitted effect of over 55% in size
Cycloheximide cs: counter-screen for Shiga toxin inhibitors: cycloheximide protein synthesis inhibition; cell reporter, cycloheximide protein synthesis inhibition counterscreen; max response, %; hit rate 12% among 300,000; in the data active = max response mostly above about 13%, no sharp cut-off; inactive = mostly below about 14%; also: read at 38.3 µM for the half of the compounds with a filed dose; 0% is about no effect
NS1 inh: influenza NS1 inhibition | Potency, µM (series often up to 46.1 µM), for the others: at the top dose activity, positive = more growth | hit rate 0.4% among 270,000; also: potency is read from the fitted curve at half-maximal effect; actives are rising curves; nearly all actives have a fitted effect of over 50% in size
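A cell-based growth assay was used: compounds that relieve NS1-induced slow growth of budding yeast raise OD600. Assay medium was yeast nitrogen base with ammonium sulphate and -URA supplement, pH 6.0, with 2% galactose.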
Shiga toxin inh: inhibitors of Shiga toxin in Vero cells | Vero cells, Shiga toxin protein synthesis inhibition reporter | inhibition, % at 38.7 µM | hit rate 9.2% among 290,000; in the data active = inhibition mostly above about 28%, no sharp cut-off; inactive = mostly below about 43%; also: 0% is about no effect
* hit, by the source's call; ? = inconclusive; / = no result shown; + = active, no number. Compounds with a hit are over-represented: about 12% of the library has one in this group of screens. Unless noted, calls follow the shape of the full dose curve.

SMILES	SARS PLP yeast	Cycloheximide cs	NS1 inh	Shiga toxin inh
CCOc1ccc2nc(N3CCCC(C(=O)NCCCN4C(C)CCCC4C)C3)sc2c1 (stereo not given)	-3%	17*	-4%	54*
CN1CCN(C(=S)C(=O)Nc2ccc(Br)cc2)CC1	0%	-3	2%	1
CC1CCc2c(C(=O)Nc3ccccn3)csc2C1 (stereo not given)	-23%	47*	-89%	70*
CCCCCCc1ccc(N2C[C@H](C)[C@@H](CC(=O)NCc3ccccc3)C2=O)cc1	-10%	8.5*	2%	-1
O=C(NC(Cc1ccccc1)c1ccc2c(c1)OCCCO2)c1ccc(F)cc1 (stereo not given)	10%	20	18%	30
NS(=O)(=O)c1ccc(NC(=S)NNC(=O)c2ccc(Br)o2)cc1	-3%	15*	-3%	35
Clc1ccccc1Nc1nc2ccccc2o1	0%	/	/	/
Nc1ccc(Cc2nc3c(ccc4ccccc43)[nH]2)cc1	-5%	46*	2%	97*
Cc1ccc(CNC(=O)[C@H](C)NC(=O)C2CCN(C(=O)[C@@H]3CCCN3C(=O)OC(C)(C)C)CC2)cc1	-7%	0	-23%	3
Cc1cc(C)c2c(N)c(C(=O)NCC3CCCCC3)sc2n1	-7%	35*	-8%	130*
Cc1cccc(Cn2nnc3c2C(=O)c2ccccc2C3=O)c1	6%	27*	-5%	+
CC(C)(C)Cn1c(=O)[nH]c(=O)c2cc([N+](=O)[O-])cnc21	14%	-4	25%	-8
CSc1nsc(SCC(=O)NC2CCCCC2)n1	1%	27*	-9%	52
S=C(Nc1cccc(Cl)c1)Nc1cccc2cnccc12	-74%	47*	-29%	56*
CCCCOc1ccc(CSc2nncn2N)cc1	-5%	31*	2%	65*
CC(C)C[C@H](NC(=O)OC(C)(C)C)c1nnc(SCc2cccc(F)c2)o1	-13%	9	-51%	27*
O=C(Nc1ccc(F)cc1)c1ccccc1NC(=O)C1CC=CCC1C(=O)O (stereo not given)	-1%	25	22%	29
O=C1NC(=O)/C(=C/c2cc3c(cc2Br)OCO3)S1	-7%	8	-92%	-3
Cc1cccc(-c2nc3cc([N+](=O)[O-])ccc3o2)c1	0%	36*	0%	92*
COc1nnc(-c2ccc(C)c(S(=O)(=O)NC(C)C)c2)c2ccccc12	1%	-8	0%	-10
O=C(OCc1ccc(F)cc1Cl)c1ccccn1	-22%	20*	-63%	19
Cc1cccc2nc(C(=O)Nc3cc(Cl)ccc3-n3cncn3)cn12	-3%	/	/	/
CN(C(=S)NC(=O)c1ccc(Br)o1)c1ccccc1	-13%	11	8%	30*
O=C(NC1CCCCCC1)c1ccc2c(=O)n3c(nc2c1)CCCCC3	3%	31*	-49%	46
CCOC(=O)Cn1ccc(NC(=O)c2ccc3c(c2)OCO3)n1	-2%	31*	-17%	-10
SMILES	SARS PLP yeast	Cycloheximide cs	NS1 inh	Shiga toxin inh
Cc1ccc(C(=O)NCCC(=O)N2CCOCC2)cc1	-1%	50*	13%	85*
O=C(N/N=C/c1cc(Br)ccc1O)C(=O)Nc1ccccc1OC(F)(F)C(F)F	-5%	-1	-12%	-21
Cc1nc(SCc2ccc(C#N)cc2)n[nH]1	2%	18*	19%	/
COc1cccc(/C=N/Nc2nc3ccccc3[nH]2)c1OC	0%	52*	-4%	114*
CCOC(=O)c1ccc(N/C=C/C(=O)c2ccc(OC)cc2)cc1	?	1	-9%	1
COc1cc([N+](=O)[O-])ccc1NC(=S)NNC(=O)CCC(=O)Nc1ccccc1Cl	-2%	33*	-15%	28*
Cc1ccn2cc(CCNC(=O)C3CC=CCC3C(=O)O)nc2c1 (stereo not given)	1%	20*	-1%	77*
CC(C)(OC1OC(CO)C(O)C(O)C1O)[C@H]1Oc2ccc3ccc(=O)oc3c2[C@H]1O (stereo not given in full)	-13%	-4	17%	-14
Cc1ccc(C)c(NC(=O)CN(C)C(C)C(=O)N2CC(C)CC(C)C2)c1 (stereo not given)	-4%	/	/	/
Cc1c(C(N)=O)sc2nc(-c3ccccc3)cn12	3%	36*	-10%	87*
O=C(N/N=C/c1c[nH]c2ccccc12)c1ccc(O)c(O)c1	0%	24*	-1%	64*
COc1ccc(C(=O)Nc2ccc(C(=O)OCC(=O)c3ccccc3)cc2)cc1	0%	19*	10%	40
Cn1nnnc1SCc1ccccc1F	2%	0	5%	-6
O=C(CCN1C(=O)c2ccccc2C1=O)Nc1sc2c(c1C(=O)NCC1CCCO1)CCC2 (stereo not given)	-11%	-2	-2%	-5
O=C(NC1CCCCC1)N1CCN(C(=O)c2ccco2)CC1	1%	7	0%	-12
Cc1cccc(NC(=O)Cc2ccc(-c3ccccc3)cc2)n1	-3%	5	8%	14
C/C(CC(=O)Nc1ccc2c(c1)OCCO2)=N\NC(=O)c1ccccn1	1%	11	/	13
COc1c(C)cccc1C(=O)Nc1ccc(OCC(=O)N2CCOCC2)cc1C	-1%	-4	8%	-17
Cc1cccc(-c2nnc(-c3ccc(N)cc3)o2)c1	-22%	35*	-13%	75*
O=C(N/N=C/c1ccsc1)c1cc(-c2ccncc2)nc2ccccc12	-11%	-2	18%	-16
Cc1ccc(C(=O)CCNc2ccc(Br)cc2)o1	/	27*	-7%	62*
Cc1ccc(/C=N/NC(=O)c2ccoc2C)s1	-14%	70*	-13%	+
O=S(=O)(Nc1ccc(-c2cnco2)cc1)c1ccccc1	1%	1	4%	-7
CC(=O)c1ccc(OCc2cc(C(=O)N3CC4C[C@@H]5CC3C[C@H](C4)C5)no2)cc1	16%	47*	-17%	84*
O=C(COC(=O)c1ccc(S(=O)(=O)NCc2ccco2)cc1)NC1CCCCC1	9%	3	15%	-2
SMILES	SARS PLP yeast	Cycloheximide cs	NS1 inh	Shiga toxin inh
Cc1nn(Cc2ccccc2Cl)c(Cl)c1C(=O)OCC(=O)NCc1ccco1	1%	11*	7%	10
CCN(CC)C(=O)[C@H]1CC(CC(=O)NCCc2ccccn2)C(=O)N2CCc3c([nH]c4ccccc34)[C@]12C (stereo not given in full)	-4%	/	/	/
O=C(N/C(=C/c1ccc(Br)cc1)c1nc2ccccc2[nH]1)c1ccco1	-8%	15*	6%	51*
O=C1NC2NC(=O)N(C(Cc3ccccc3)C(=O)O)C2N1 (stereo not given)	1%	-10	6%	-18
CSc1nc(N)nc(SCC(=O)CC(=O)OC(C)C)c1C#N	-4%	-3	?	-20
Fc1ccccc1N1CC(c2ccccc2)C(c2cccs2)=N1 (stereo not given)	-21%	0	8%	-9
O=C(O)CNC(=O)[C@H]1NC(C(F)(F)F)(C(F)(F)F)OC1(C(F)(F)F)C(F)(F)F	/	/	-6%	/
CC(C)c1cc(C(=O)Nc2sc3c(c2C#N)CCC3)no1	1%	33	-53%	29
COc1ccccc1Nc1ccc(NC(=O)c2cccc([N+](=O)[O-])c2C)cc1	-4%	30*	15%	55*
COc1cc(/C=C(/C#N)c2ccccc2F)ccc1OCc1ccccc1	18%	34*	-5%	53*
CC1CC(C)CN(C(=O)COC(=O)c2nccnc2N)C1 (stereo not given)	1%	/	/	/
CC1CN(C(=O)c2ccc(COc3ccc4ccccc4c3)o2)CC(C)O1 (stereo not given)	0%	27*	-6%	57*
